The list is not random: actives were taken first. Their share in the collection is about 3%.
CHT block: inhibitors of human choline transporter CHT; High affinity choline transporter 1 (Homo sapiens), Q9GZV3; CHT-expressing cells, membrane potential dye, choline response; hits give low values; B-score at 10 µM; 310,000 compounds, 0.86% hits;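 active = B-score over 3 SD under the library average, and starting fluorescence ratio not unusually high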;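 also: choline stimulus applied at its EC90 after an EC20 pre-addition; B-score computed on integrated fluorescence ratio after choline addition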
Target sequence (Q9GZV3 whole entry, looked up): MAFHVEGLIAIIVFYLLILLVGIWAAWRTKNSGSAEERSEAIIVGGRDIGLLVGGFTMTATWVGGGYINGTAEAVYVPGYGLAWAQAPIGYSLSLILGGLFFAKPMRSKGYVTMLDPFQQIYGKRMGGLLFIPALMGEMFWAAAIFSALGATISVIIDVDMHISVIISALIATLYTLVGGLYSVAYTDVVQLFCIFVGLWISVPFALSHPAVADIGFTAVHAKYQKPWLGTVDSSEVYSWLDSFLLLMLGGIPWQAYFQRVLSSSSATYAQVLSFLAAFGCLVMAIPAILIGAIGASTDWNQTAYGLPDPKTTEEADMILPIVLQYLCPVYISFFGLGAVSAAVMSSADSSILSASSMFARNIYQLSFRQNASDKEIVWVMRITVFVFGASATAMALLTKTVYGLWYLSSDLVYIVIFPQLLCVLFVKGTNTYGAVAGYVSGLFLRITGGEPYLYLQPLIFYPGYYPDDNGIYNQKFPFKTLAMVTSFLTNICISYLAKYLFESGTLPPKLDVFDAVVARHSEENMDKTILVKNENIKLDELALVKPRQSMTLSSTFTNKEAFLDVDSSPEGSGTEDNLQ
NALP1 inh: NALP1 inflammasome inhibitors in reconstituted yeast, colorimetric, S. cerevisiae, triplicate retest. S. cerevisiae NALP1/ASC/caspase-1 growth, X-gal OD620, 72 h. inhibition, % at 10 µM. 280,000 compounds, 0.61% hits. AID 2071, 2009; in the data active = inhibition mostly above about 24%, no sharp cut-off; inactive = mostly below about 32%
SUMO Mot1 rescue: yeast Mot1-301 growth rescue at high temperature, primary screen, SUMOylation pathway inhibitor project, S. cerevisiae, ATP luminescence, 38.5C. growth rescue, % at 18.8 µM. 320,000 compounds, 1% hits. S. cerevisiae Mot1-301 growth rescue; percent above DMSO median, 100 means doubled;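 active = every valid replicate shows activation above 250% relative to neutral control wells; inactive = the rest, any valid replicate at or below 250%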;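 also: OY570 slx delta 5 strain wells were the positive control but not used for scaling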
A1 inh: caspase 3/7 activation in MEF A1-2A-BIM cells, primary screen, A1 inhibitor project, cell-based, luminescence, HTS; Caspase-Glo 3/7 luminescence, 3 h; percent of clofoctol response, vehicle zero; caspase activation, % (concentration not given with the values); 330,000 compounds, 0.066% hits;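 active = over half of replicate activation scores above 10%, or exactly half above 10 with the replicate mean above 10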
NLRP3 yeast inh: NALP3 inflammasome inhibitors in reconstituted yeast, primary screen, luminescence, uHTS | 330,000 compounds, 0.39% hits | Yeast reconstituted NLRP3/ASC/caspase-1, beta-gal luminescence, 24 h | inhibition, % at 10 µM;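 active = inhibition of 50% or more; inactive = inhibition below 50%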;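 also: plate controls were induced DMSO wells for no effect and uninduced yeast grown without galactose for full effect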
CHT PAM: CHT positive allosteric modulators, primary screen, cell-based, membrane potential dye, choline EC20 | B-score at 10 µM | CHT-expressing cells; hits give high values; LV-AA mutant CHT in HEK293 cells | AID 488977, 2010 | 310,000 compounds, 0.49% hits;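 active = initial fluorescence not abnormally high and integrated response B-score, plate-corrected, over 3 SD above library mean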
* hit, by the source's call; i = inactive; · = not tested or not shown.

SMILES	CHT block	NALP1 inh	SUMO Mot1 rescue	A1 inh	NLRP3 yeast inh	CHT PAM
O=C(C1CCN(S(=O)(=O)c2cnc[nH]2)CC1)N(CCc1ccccc1)Cc1ccccc1	i	4	417*	0	14	i
O=C(Nc1ccccc1)c1nnsc1S(=O)c1ccc(Cl)cc1 (centres undefined)	i	-1	79	0	41	i
CC1(C)C(CSc2nc3ccccc3[nH]2)C1(Cl)Cl (centres undefined)	i	6	8	0	30	i
CCCn1nc(NS(=O)(=O)c2cccc3nonc23)c2cc3cc(C)ccc3nc21	i	30	-14	-1	9	i
COc1ccc(OCCSc2nc3ccccc3n2CCC(=O)O)cc1	i	20	10	0	17	i
Cc1noc(NS(=O)(=O)c2ccc(NC(=O)CC(C)C)cc2)c1C	i	38*	102	-1	-4	i
Cc1cc(O)cc2c1C(c1ccc(F)cc1)CC1(CC(C)(C)NC(=S)N1)O2 (centres undefined)	i	-3	-7	0	-5	i
CCOC(=O)Cc1csc(NC(=O)c2cccc(OC)c2)n1	i	17	-14	-4	44	i
c1ccc(-n2nnnc2-c2cnc(-c3ccncc3)nc2-c2cccs2)cc1	i	22*	-3	1	10	i
COc1ccc([N+](=O)[O-])cc1N(CC(O)CN1CCCCC1)S(=O)(=O)c1ccccc1 (centres undefined)	i	25*	8	0	21	i
CCCCCCOC(=O)C[N+](C)(C)CCOC1CC2CCC1(C)C2(C)C (centres undefined)	i	32	-38	-1	12	8.5*
O=C(O)C1CCN(C(=O)c2ccccc2N2C(=O)[C@@H]3Cc4c([nH]c5ccccc45)C(c4cccc(Cl)c4)N3C2=O)CC1 (some centres undefined)	i	-2	2	-1	-9	i
CCN(CC(=O)Nc1ccccc1OC)C(=O)c1ccc(NS(=O)(=O)c2ccc(C(C)=O)cc2)cc1	i	44*	16	0	16	i
CC1CCCN(CCOCCOc2ccc(Cl)cc2Br)C1 (centres undefined)	i	42*	174	0	34	i
O=C(c1cc2ccccn2n1)N1CCN(Cc2ccccc2)CC1	i	34*	15	0	27	i
Cc1nn(-c2ccccc2)c(C)c1/C=N/NC(=O)CSc1nc2ccccc2c(=O)n1-c1ccc(Br)cc1	i	23	2	7.1*	2	i
NC(=O)/C=C\C(=O)Nc1cccc(C(F)(F)F)c1	i	61*	267	1	25	i
O=C1CC(c2ccc(F)cc2)CC(O)=C1C=NCCN1CCNCC1 (centres undefined)	i	·	301*	0	33	i
COc1ccc(CCN2CC(C(=O)NCc3cccc4[nH]ccc34)CCC2=O)cc1 (centres undefined)	i	11	-3	0	0	i
CC(=O)N1c2ccc(S(=O)(=O)N3CCC(C(=O)N4CCN(c5ccccc5F)CC4)CC3)cc2CC1C (centres undefined)	i	12	67	0	8	i
O=C(CCc1nc2cccnc2n1Cc1ccccc1)N1CCOCC1	i	36*	-5	1	-2	i
Cc1cccc(OCC(=O)Nc2nccs2)c1C	i	38*	-1	-11	-4	i
CCN(CC)c1nc2c(c(=O)n(C)c(=O)n2C)n1CCCc1ccccc1	i	0	-4	0	12	i
CCOc1ccc(NC(=O)CSc2nnnn2-c2ccc(C(N)=O)cc2)cc1	i	18	264*	0	17	i
CCC(C)NC(=O)C1CCN(CCCc2ccccc2)CC1 (centres undefined)	i	21	-21	0	16	i
SMILES	CHT block	NALP1 inh	SUMO Mot1 rescue	A1 inh	NLRP3 yeast inh	CHT PAM
COc1cc2cccc(OC)c(=O)c2c(OC)c1OC	i	-4	757*	-1	7	i
CC1CCCN(CCOCCOc2ccc(Br)cc2Cl)C1 (centres undefined)	i	48*	137	0	35	i
Cn1cc([N+](=O)[O-])c(C(=O)Nc2nc(-c3ccc(Cl)cc3)cs2)n1	i	35	6	1	18	i
Cn1c(N)c(C(C[N+](=O)[O-])c2c(F)cccc2Cl)c(=O)n(C)c1=O (centres undefined)	i	44*	38	0	23	i
COc1ccc(S(=O)(=O)n2cccc2)cc1	i	·	0	0	-11	i
COC(=O)c1ccc(NC(=O)C2CCN(C(=O)c3cc(OC)c(OC)c(OC)c3)CC2)cc1	i	0	336*	0	2	i
Cc1ccc(C2=NCCn3c2c2ccc(C(F)(F)F)cc2[n+]3[O-])cc1	i	·	0	0	2	i
O=C(NC1CCCCC1)C(c1ccc(F)cc1)N(CCc1ccccc1)C(=O)CN1C(=O)c2ccccc2S1(=O)=O (centres undefined)	i	23	-1	18*	·	i
O=C1/C(=C/c2cccnc2)SC(=S)N1N1CCOCC1	i	·	28	1	27	i
O=C(COc1ccc(Cl)cc1)OCC(=O)N1CCOCC1	·	·	-16	1	-6	·
O=C(C1CCN(S(=O)(=O)c2cccc3cccnc23)CC1)N1CCCCC1	i	14	-5	0	12	i
Cc1ccc(C2N(c3ccc(F)cc3)C(=O)C3CCCN32)cc1 (centres undefined)	i	44*	-18	0	9	i
NS(=O)(=O)c1ccc(CCNC(=O)c2ccc(NC3=NC4CS(=O)(=O)CC4S3)cc2)cc1 (centres undefined)	i	14	-9	0	8	i
CCC(C)Nc1nc2c(c(=O)[nH]c(=O)n2C)n1CCOc1ccccc1 (centres undefined)	i	6	6	0	1	i
O=C(NCc1ccccn1)C1CCCN(S(=O)(=O)c2cccc3nsnc23)C1 (centres undefined)	i	32*	5	0	1	i
CSc1ccc(S(=O)(=O)NC2CC3CCC2C3)cc1 (centres undefined)	i	32	66	1	39	i
Cc1cccc(C)c1NC(=O)COC(=O)c1cc[n+]([O-])cc1	i	·	-1	0	14	i
O=C1S/C(=C\c2ccc(O)c([N+](=O)[O-])c2)C(=O)N1c1ccccc1Cl	i	28*	-26	0	24	i
CSc1nc(-c2ccc(Cl)cc2Cl)[nH]c(=O)c1C#N	i	17	-3	0	-4	i
COc1cc(C(C(=O)NC2CCCC2)N(CCO)C(=O)Cn2nnc(-c3ccc(C)o3)n2)ccc1O (centres undefined)	i	3	-8	0	11	i
